Here are results for 58 compounds from PMC4336329 (PLoS ONE, 2015).

In all, about 310,000 compounds went through this assay and about 14,000 (4.5%) showed an effect of 50% or more. Effects have a minus sign here. This excerpt belongs to a sample that is enriched for strong results.
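Also: peak tail current of the secondary pulse compared with the same well before compound.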

The test deals with human ether-à-go-go-related gene (hERG) potassium channel (human, UniProt Q12809). In words: primary screen, population patch clamp on CHO cells stably expressing hERG; higher = less effect of the substance.
Sequence of human ether-à-go-go-related gene (hERG) potassium channel (Q12809 whole entry, looked up): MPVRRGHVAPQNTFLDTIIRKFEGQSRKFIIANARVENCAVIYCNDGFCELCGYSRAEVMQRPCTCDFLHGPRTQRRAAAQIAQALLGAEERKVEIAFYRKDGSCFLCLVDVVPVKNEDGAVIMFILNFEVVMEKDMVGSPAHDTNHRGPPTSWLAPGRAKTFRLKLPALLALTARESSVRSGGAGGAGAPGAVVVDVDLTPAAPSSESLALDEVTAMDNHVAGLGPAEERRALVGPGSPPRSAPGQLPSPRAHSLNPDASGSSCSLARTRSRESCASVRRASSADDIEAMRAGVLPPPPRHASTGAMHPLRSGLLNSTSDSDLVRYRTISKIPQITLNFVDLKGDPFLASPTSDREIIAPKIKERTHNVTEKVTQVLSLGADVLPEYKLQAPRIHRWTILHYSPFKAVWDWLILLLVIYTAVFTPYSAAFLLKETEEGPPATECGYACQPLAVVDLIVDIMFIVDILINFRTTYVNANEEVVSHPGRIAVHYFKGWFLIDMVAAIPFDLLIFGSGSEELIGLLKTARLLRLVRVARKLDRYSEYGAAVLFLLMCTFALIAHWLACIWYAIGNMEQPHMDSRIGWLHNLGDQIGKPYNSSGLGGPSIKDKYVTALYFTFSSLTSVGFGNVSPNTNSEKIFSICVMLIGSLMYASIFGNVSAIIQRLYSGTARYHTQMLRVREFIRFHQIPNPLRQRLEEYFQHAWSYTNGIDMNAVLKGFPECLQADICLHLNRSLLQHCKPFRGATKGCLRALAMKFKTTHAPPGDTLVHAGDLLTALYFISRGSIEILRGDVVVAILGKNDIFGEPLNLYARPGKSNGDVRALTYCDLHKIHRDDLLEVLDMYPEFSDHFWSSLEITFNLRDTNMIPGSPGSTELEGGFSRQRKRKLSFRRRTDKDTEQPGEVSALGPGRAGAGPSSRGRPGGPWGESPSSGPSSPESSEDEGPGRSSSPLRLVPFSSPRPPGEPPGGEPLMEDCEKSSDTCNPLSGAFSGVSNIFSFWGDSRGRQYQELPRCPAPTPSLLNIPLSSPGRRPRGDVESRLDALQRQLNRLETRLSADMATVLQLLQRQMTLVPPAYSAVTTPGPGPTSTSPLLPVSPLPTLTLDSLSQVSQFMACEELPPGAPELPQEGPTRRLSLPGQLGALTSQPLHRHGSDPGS
Consider `O=C(C[n+]1ccccc1)Nc1c(Cl)cc(Cl)cc1Cl.[Cl-]`, for which the “hERG current change (%, negative = inhibition) at 10uM” value amounted to 13.1%.
On to `CC(C)CCNC(=O)Cn1c(=O)oc2cc(S(=O)(=O)N3CC(C)CC(C)C3)ccc21` (stereo not shown), for which the “hERG current change (%, negative = inhibition) at 10uM” value was 13.3%.
For the compound `O=C(COc1ccc(C(=O)O)cc1)Nc1cccc(C(F)(F)F)c1`, the “hERG current change (%, negative = inhibition) at 10uM” value was found to be 22.5%.
Take `O=C1CCN(C(=O)CCCn2c(=O)oc3ccccc32)CC1`: the “hERG current change (%, negative = inhibition) at 10uM” value is 17%.
On to `CCN(CC)CCNC(=O)C(C)c1nn(CC)c(=O)c2ccccc12.Cl` (stereo not shown), for which the “hERG current change (%, negative = inhibition) at 10uM” value was 7.49%.
Take `CCN(CC)C(=O)C1CCCN(Cc2cccc(Oc3ccccc3)c2)C1` (stereo not shown): the “hERG current change (%, negative = inhibition) at 10uM” value was found to be -19.6%.
With `O=C1c2cccc3cc([N+](=O)[O-])cc(c23)C(=O)N1CC1CCCO1` (stereo not shown), the “hERG current change (%, negative = inhibition) at 10uM” value amounted to -8.56%.
For `CCCCCC(O)CCC(=O)NNC1=CC(=O)CC(C)(C)C1` (stereo not shown), the “hERG current change (%, negative = inhibition) at 10uM” value is listed as 13.9%.
For the compound `COc1ccc([C@H]2CC(=O)C=C(c3cccc(CO)c3)C2)cc1`, the “hERG current change (%, negative = inhibition) at 10uM” value was -59.3%.
Regarding `CC1CN(c2nnnn2-c2ccccc2)CC(C)O1` (stereo not shown), the “hERG current change (%, negative = inhibition) at 10uM” value is recorded as -23.1%.
Next, `O=C(c1ccccn1)C1CCCN(Cc2nc(Cc3cccc(F)c3)no2)C1` (stereo not shown): -5.63%.
Turning to `Cc1cc(C)c2c(c1)/C(=N/NC(=O)c1cc(C)oc1C)CCC2`, the “hERG current change (%, negative = inhibition) at 10uM” value is reported as 6.66%.
With `CCOC(=O)Cn1c(=O)oc2cc(S(=O)(=O)N3CCc4ccccc43)ccc21`, the “hERG current change (%, negative = inhibition) at 10uM” value is reported as -2.03%.
`Cc1cc(C)n(-c2ccc(S(=O)(=O)N3CCOCC3)cc2[N+](=O)[O-])n1`: the “hERG current change (%, negative = inhibition) at 10uM” value was -10.9%.
For `O=C(NC1CC1)C1CCN(c2ncnc3c2sc2cccc(F)c23)CC1`, the “hERG current change (%, negative = inhibition) at 10uM” value was -52%.
For the compound `Cn1c(CN2CCOCC2)nnc1SCC(=O)Nc1cccc(C(F)(F)F)c1`, the “hERG current change (%, negative = inhibition) at 10uM” value is -1.04%.
Next, `CCN1CCN(c2nc3c(c(=O)[nH]c(=O)n3C)n2CCCc2ccccc2)CC1`: -79.2%; `COc1ccc(CCNCc2ccccc2)cc1.O=C(O)C(=O)O`: -23.9%; `O=C(COc1ccccc1)NNc1nc2c(F)cc(F)cc2s1`: -62.6%.
Next, `O=C(c1ccc(Cl)cc1)N1CCN(CCOc2ccccc2)CC1`: -60.1%.
`O=C(Cn1c(=O)oc2cc(S(=O)(=O)NCc3ccccc3)ccc21)N1CCCC1`: the “hERG current change (%, negative = inhibition) at 10uM” value is 15.2%.
Regarding `Cc1ccc(CN2CCN(Cc3cnc(C)s3)CC2CCO)cc1` (stereo not shown), the “hERG current change (%, negative = inhibition) at 10uM” value is on record as -19.4%.
In the case of `COc1ccc(/C=C/CN2CCN(Cc3cccc(OC)c3)C(CCO)C2)cc1` (stereo not shown), the “hERG current change (%, negative = inhibition) at 10uM” value is -51.9%.
`Cn1ccnc1SCC(=O)Nc1nc2ccccc2s1`: the “hERG current change (%, negative = inhibition) at 10uM” value is reported as -25.1%.
The value for `CSc1ccc(NC(=O)N2CCC(C(=O)c3ccc(F)cc3)CC2)cc1` was -40.9%.
On to `COc1ccc(C(=O)NCCC2=CCCCC2)cc1`, for which the “hERG current change (%, negative = inhibition) at 10uM” value is reported as -9.79%.
Next, `COc1cc2c(cc1OC)CN(C(=S)Nc1ccc(OC(F)F)cc1)CC2`: -38.8%; `CCOC(=O)COc1c(Br)cc(/C=C2\SC(=O)N(CC(=O)N3CCCC3)C2=O)cc1OC`: -24%; `FC(F)(F)c1ccccc1NC(=S)N1CCN(c2ccccn2)CC1`: 5.12%.
Regarding `CC(=O)c1ccc(NC(=O)C(C)NCc2ccccc2Cl)cc1` (stereo not shown), the “hERG current change (%, negative = inhibition) at 10uM” value is -0.834%.
As for `COc1cccc(Cl)c1NC(=O)N1CCN(c2ccnc3cc(Cl)ccc23)CC1`, the “hERG current change (%, negative = inhibition) at 10uM” value was -44.1%.
For the compound `O=C(COc1ccc(S(=O)(=O)N2CCOCC2)cc1)NCCc1ccccc1`, the “hERG current change (%, negative = inhibition) at 10uM” value came out at -13.4%.
As for `CCc1ccccc1NC(=S)N(CCCN1CCN(C)CC1)Cc1cccs1`, the “hERG current change (%, negative = inhibition) at 10uM” value is listed as -46%.
As for `CCOC(=O)c1nn(-c2ccccc2C)c(=O)cc1OCC(=O)N1CCN(c2ccccc2)CC1`, the “hERG current change (%, negative = inhibition) at 10uM” value is recorded as -24.6%.
On to `O=C(CCn1c(=O)c2cccn2c2ccc(F)cc21)NCc1cccc(F)c1`, for which the “hERG current change (%, negative = inhibition) at 10uM” value was found to be 23.4%.
In the case of `N#Cc1c(-c2ccccc2)nc(-c2cccnc2)[nH]c1=O`, the “hERG current change (%, negative = inhibition) at 10uM” value is given as 17.6%.
For `Cc1ccc(S(=O)(=O)CCC(=O)OCC(=O)N2CC(=O)Nc3ccccc32)cc1`, the “hERG current change (%, negative = inhibition) at 10uM” value is recorded as -22.1%.
Regarding `COCCCn1c(C)nnc1SCC(=O)NNC(=O)COc1ccc(Cl)cc1`, the “hERG current change (%, negative = inhibition) at 10uM” value is 22.6%.
Next, `CCN1CCN(c2cc(C)c3cc(NC(=O)c4cc(OC)cc(OC)c4)ccc3n2)CC1`: -35.6%; `COC(CNC(=O)c1cn(C)c2ccc(S(=O)(=O)N(C)C3CCCCC3)cc2c1=O)OC`: -21.5%; `OCCOCCn1c(C2CCCN2c2nc(-c3ccc(F)cc3)cs2)nc2cc(Cl)c(Cl)cc21` (stereo not shown): -28.7%.
Next, `O=c1[nH]n2cc(-n3cc([N+](=O)[O-])cn3)cnc2c1Br`: 10.6%.
The value for `Cc1cc(OC(C)C(=O)NCCCn2ccnc2)c2c(C)c(C)c(=O)oc2c1` (stereo not shown) was -76.7%; that for `O=C(NCCS(=O)(=O)N1CCN(c2ccccc2F)CC1)c1ccc(Br)o1` was -6.39%.
With `O=C(CCNC(=O)c1ccc([N+](=O)[O-])cc1)Nc1ccc(Cl)c(S(=O)(=O)N2CCOCC2)c1`, the “hERG current change (%, negative = inhibition) at 10uM” value is recorded as -66.2%.
The value for `O=C(C1=C[C@H](c2ccc(C(F)(F)F)cc2)C[C@H](OCCCCO)O1)N1CCN(Cc2ccc3c(c2)OCO3)CC1` was -44.1%; that for `O=C1CC2(CCN(C(=O)c3ccccc3[N+](=O)[O-])CC2)Oc2ccccc21` was -62%; that for `CCOc1cc(C(=O)N2CCCN(C)CC2)cc(OCC)c1OCC` was 14.8%.
For the compound `C/C(=N\NC(=O)c1ccc(NS(=O)(=O)c2cccs2)cc1)c1ccccc1`, the “hERG current change (%, negative = inhibition) at 10uM” value is reported as 22.3%.
Consider `N#CC(C#N)=CN=c1ccn(Cc2ccc(Cl)cc2Cl)cc1`, for which the “hERG current change (%, negative = inhibition) at 10uM” value is 7.39%.
On to `O=C(CC(c1ccccc1)c1cc(Cl)ccc1O)NCCCN1CCOCC1` (stereo not shown), for which the “hERG current change (%, negative = inhibition) at 10uM” value is -50%.
With `C/C(=N\NC(=O)c1cc(-c2ccncc2)nc2ccccc12)c1ccc(OC(F)F)cc1`, the “hERG current change (%, negative = inhibition) at 10uM” value was -56.1%.
With `O=c1c2oc3ccccc3c2ncn1Cc1ccc(Cl)cc1`, the “hERG current change (%, negative = inhibition) at 10uM” value is 11.7%.
With `CC(=O)C1=C(C)NC(SCC(=O)c2ccc(Cl)c(Cl)c2)=C(C#N)C1c1ccco1` (stereo not shown), the “hERG current change (%, negative = inhibition) at 10uM” value is given as 5.27%.
`COc1ccc(C(=O)N/C(=C\c2ccc(Cl)cc2)C(=O)NCC2CCCO2)cc1` (stereo not shown): the “hERG current change (%, negative = inhibition) at 10uM” value stood at -38%.
As for `CCC/C(O)=C1\C(=O)CC(c2ccccc2)CC1=NCCc1c(C)[nH]c2ccccc12` (stereo not shown), the “hERG current change (%, negative = inhibition) at 10uM” value was determined as -39.3%.
As for `COc1ccc(S(=O)(=O)N2CCCC2C(=O)Nc2nc3c(s2)CCCC3)cc1` (stereo not shown), the “hERG current change (%, negative = inhibition) at 10uM” value amounted to -14%.
In the case of `CC1(C)Oc2ccc3ccc(=O)oc3c2C(/C=N/O)C1=O` (stereo not shown), the “hERG current change (%, negative = inhibition) at 10uM” value was 3.87%.
